High-throughput results (PubChem BioAssay)
Hits are enriched below; roughly 2.1% of the tested compounds scored in any of these assays.
Abeta yeast res: qHTS for compounds that reverse cellular toxicity of Amyloid beta (A-beta) peptide in yeast: Primary Screen; Potency, µM (top dose mostly 46.1 µM), hits mostly activators; hit rate 0.063% among 410,000; AID 1347071, 2019; yeast expressing A-beta42, growth rescue, OD600, 48 h; response scale: 0% DMSO, 100% iron-clioquinol control; also: nearly all actives have a fitted effect of over 55% in size
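Growth rescue measured by 600 nm absorbance after 48 h yeast culture at 30 C with compound. Values normalized between DMSO and an equimolar ferric chloride plus clioquinol control.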
TDP43 rescue: qHTS of TDP-43 Inhibitors. TDP-43 expressing yeast growth rescue, BacTiter-Glo, 24 h. Potency, µM (highest dose often 46.1 µM), actives largely listed as activators. hit rate 1.8% among 410,000; also: nearly all actives have a fitted effect of over 50% in size
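Readout is BacTiter-Glo luminescence of cell growth, so inhibitors register as activators. TDP-43-expressing yeast at OD600=0.02 in galactose medium, after raffinose pregrowth to mid-log, were incubated with compound for 24 hr at 30 deg C.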
FUS yeast rescue: qHTS for Suppressors of FUS Proteinopathy: Primary screen using FUS-linked yeast assay. Potency, µM (doses to about 76.6 µM), usual class: activators. AID 1347120, 2019. S. cerevisiae FUS-expressing, growth rescue, OD600, 24 h. hit rate 0.24% among 390,000; also: nearly all actives have a fitted effect of over 55% in size
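Toxicity suppression screen in FUS-yeast. Cells induced with 2% galactose, starting OD 0.005, treated 24hr at 30C with compounds at multiple final concentrations; growth by OD600.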
aSyn rescue: qHTS of alpha-syn Inhibitors. Potency, µM (titrated, usually from 46.1 µM), actives largely listed as activators. AID 652106, 2013. hit rate 0.14% among 370,000. Yeast expressing alpha-synuclein, growth rescue, BacTiter-Glo, 24 h; also: nearly all actives have a fitted effect of over 65% in size
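Galactose-induced alpha-syn yeast (OD600=0.02, raffinose-pregrown) + pinned cpd, 24 hr, 30 deg C; growth by BacTiter-Glo luminescence. Growth restoration scores as activation.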
PTAP TSG101 blk: qHTS Assay for Iinhibitors of HIV-1 Budding by Blocking the Interaction of PTAP/TSG101. Fluorescence polarization, FITC-PTAP peptide / Tsg101 binding. Potency, µM (series often up to 115 µM), most hits filed as inhibitors. AID 493005, 2010. 340,000 tested, under 10 active. Tumor susceptibility gene 101 protein (Homo sapiens), Q99816; active = well fitted inhibition curve with a large enough effect in the main read-out, with a control signal flat, not every such curve was filed as active; inconclusive = small, poorly fitted or top-dose-only effect, or effect the other way, or a change in a side signal; inactive = no such curve, though single readings can be large or run the other way
Target sequence (Q99816 whole entry, looked up): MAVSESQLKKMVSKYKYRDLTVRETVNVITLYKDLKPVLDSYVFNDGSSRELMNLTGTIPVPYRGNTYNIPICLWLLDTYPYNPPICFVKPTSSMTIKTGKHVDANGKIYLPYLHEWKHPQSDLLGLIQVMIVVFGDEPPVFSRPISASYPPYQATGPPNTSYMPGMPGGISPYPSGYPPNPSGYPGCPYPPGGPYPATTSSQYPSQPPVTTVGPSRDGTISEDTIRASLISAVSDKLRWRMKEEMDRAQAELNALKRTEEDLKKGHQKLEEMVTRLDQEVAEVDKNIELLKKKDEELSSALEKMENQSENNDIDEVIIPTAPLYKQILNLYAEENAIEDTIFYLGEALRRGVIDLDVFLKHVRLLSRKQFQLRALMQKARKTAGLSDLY
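Fluorescence anisotropy tracks displacement of a FITC-tagged PTAP peptide (50 nM) from the Tsg101 binding domain (10 uM), following a 20 min room-temperature incubation at pH 7.5.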
Hits are given with their value; n = inactive; u = inconclusive; x = no result shown; [ ] = another dose, or the depositor's remark. Unless noted, calls follow the shape of the dose curve; as a rule, active = well fitted curve in the direction sought with a large enough effect; inconclusive = small, poorly fitted or top-dose-only effect, or another doubt; inactive = no such curve, though single readings can be large; an effect the other way counts as inactive or inconclusive.

SMILES | Abeta yeast res | TDP43 rescue | FUS yeast rescue | aSyn rescue | PTAP TSG101 blk
Nc1cc(N2CCCC2)c(Cl)cc1[N+](=O)[O-] | n | 11µM | n | n | n
COc1cc2c(=O)c(S(=O)(=O)c3ccc(C)cc3)cn(Cc3cccc(C)c3)c2cc1OC | n | n | u | x | x
COCCN1CCN(Cc2ccc(C(=O)NC(C)C)cc2)C(=O)C1=O | n | n | n | x | x
CCn1cc(C(=O)NC(=S)Nc2ccccc2[N+](=O)[O-])cn1 | n | n | n | n | n
CCCCCCn1cc(CN2CC(N3CCN(Cc4ccccc4F)CC3)CS2(=O)=O)nn1 (configuration not stated) | n | n | n | n | x
N#C/C=C1\n2c(nc3ccccc32)OC12CCCCC2 | n | 16µM | n | n | n
CS(=O)(=O)N1CCN(/[N+]([O-])=N/Oc2ccc([N+](=O)[O-])cc2[N+](=O)[O-])CC1 (tested in a mixture with another compound) | x | x | x | n | x
Cc1nn(C(=O)c2ccc(Cl)cc2)c(C)c1S(=O)(=O)N1CCCCCC1 | n | u | n | x | x
O=[N+]([O-])c1ccc(-c2c(-c3ccccc3)ncc3ccc(F)cc23)cc1 | n | 18µM | n | n | n
Oc1ccc(Oc2ccc(Oc3ccc(O)cc3)cc2)cc1 | n | 20µM | n | n | n
CC1(C(=O)Nc2cccc(C#N)c2)CCN1C(=O)C/C=C/c1ccccc1 (configuration not stated) | n | n | u | n | x
O=C(NCCc1ccc(Cl)cc1)c1nnc(Cc2ccc(Cl)cc2Cl)o1 | n | n | n | x | x
CCOc1ccc(NS(=O)(=O)c2ccc3[nH]c4c(c3c2)CCCCC4)cc1 | n | 18µM | n | x | x
O=[N+]([O-])c1ccc(N2CCN(C(=S)NC3CCCCC3)CC2)cc1 | u | 13µM | n | n | n
COc1cc(OC)cc(C2=Cc3ccc(OC)cc3C(CC(C)=O)N2c2ccc(C#CCCO)cc2)c1 (configuration not stated) | u | n | u | n | x
OC(c1ccccc1)c1nc(-c2ccc(Cl)cc2)cs1 (configuration not stated) | n | 35.5µM | n | u | x
COC(=O)c1ccc(NC(=O)CSc2ccc(-c3sc(-c4ccccc4)nc3C)nn2)cc1 | n | n | n | x | x
C=C(C)CNC(=S)N/N=C/C1=CCC2CC1C2(C)C (configuration not stated) | n | 18µM | x | n | n
O=C(NCc1nc2ccccc2[nH]1)C1=C[C@@H](C2CCCCC2)C[C@@H](OCc2ccc(CO)cc2)O1 | n | n | 31.6µM | n | n
CC(C)CN1CCc2nc(Nc3ccc(F)cc3F)ncc2C1 | n | n | n | x | x
CC(=O)c1ccc(NS(=O)(=O)c2c(C)nc3scc(C)n3c2=O)cc1 | n | n | n | x | x
Cc1coc2cc3oc(=O)c(CCC(=O)NCc4ccccc4Cl)c(C)c3cc12 | n | n | n | x | x
Clc1ccc(Sc2cc(Cl)c(-c3ccccc3)nn2)cc1 | n | 7.9µM | n | n | n
COc1cc(C(O)c2nc(-c3csc4ccccc34)cs2)ccc1F (configuration not stated) | u | 20µM | n | u | x
O=[N+]([O-])c1ccc(/C=N/Nc2nc(N3CCCCCC3)nc(N3CCCCCC3)n2)o1 | n | 22µM | u | n | n
SMILES | Abeta yeast res | TDP43 rescue | FUS yeast rescue | aSyn rescue | PTAP TSG101 blk
COc1ccc(N2CCN(CC(O)COc3ccc(C(C)C)c(C)c3)CC2)cc1 (configuration not stated) | n | n | n | x | x
Cc1cccc(NC(=O)c2cccc(S(=O)(=O)N(C)C3CCCCC3)c2)n1 | n | 20µM | n | n | x
COc1cccc(C(=O)Nc2ccc3nc(SCC(=O)N(C)c4ccccc4)sc3c2)c1 | n | n | u | x | x
O=C(COC(=O)c1ccc2ncsc2c1)Nc1cc(Cl)ccc1F | n | 14µM | n | n | n
CN1CCC(N[C@@H](Cc2c[nH]c3ccccc23)C(=O)NCC(c2ccccc2)c2ccccc2)(C(=O)NC2CCCCC2)CC1 | x | x | n | x | x
Cc1cc(C)cc(N2C(=O)CC(c3ccc(C(F)(F)F)cc3)C3=C2COC3=O)c1 (configuration not stated) | n | n | n | x | x
O=C(Cc1ccccc1)N(Cc1cccnc1)c1nc2c(Cl)cccc2s1 | n | 20µM | n | x | x
Cc1ccccc1OCC(=O)N/N=C/c1ccc([N+](=O)[O-])o1 | n | n | n | n | n
COC(=O)c1sccc1NC(=O)Nc1ccc(C)cc1C | n | 13µM | n | n | n
Fc1ccccc1NC(=S)NCc1ccc(Cl)cc1 | u | 11µM | n | n | n
Cc1c(C(C)(C)O)[nH]c2cc(C(F)(F)F)ccc12 | u | u | n | n | n
COc1ccc2sc(N(Cc3cccnc3)C(=O)c3cccs3)nc2c1 | n | n | n | x | x
CC(Oc1ccccc1)C(=O)Nc1nc(-c2ccncc2)cs1 (configuration not stated) | n | n | n | n | n
C=CCNC(=S)NNC(=O)c1ccc(C)c(Cl)c1 | n | x | n | n | n
O=C(Nc1ccccc1C(=O)Nc1ccc(Br)cn1)c1ccccc1Cl | n | 20µM | n | n[1.84 µM] | n
O=C(O)c1cc2c(s1)-c1ccccc1OC2 | n | 31.6µM | n | n | n
CCOC(=O)n1c(=O)oc2ccc(Cl)cc21 | n | 10µM | n | n | n
COc1ccc(C(=O)N2C=Cc3ccccc3C2C(N)=O)cc1 (configuration not stated) | n | n | n | n | x
O=C(c1ccc(COc2c(F)c(F)cc(F)c2F)o1)N1CCN(c2ccccc2)CC1 | n | 22µM | n | n | n
Cc1ccc(OCC(=O)Nc2cc(Cl)ccc2-n2cncn2)c(C)c1 | n | 12.6µM | n | n | x
O=C(Nc1ccccc1)c1nc[nH]c1C(=O)O | n | n | n | x | x
Cc1ccc(-c2nc3ccc(Br)cn3c2Cc2ccccc2)cc1 | n | n | n | n | x
N=C1SCC(=O)N1c1ncc(Cc2ccc(F)cc2)s1 | u | 10µM | n | n | n
CN1C(=O)/C(=C/c2cccc(Cl)c2)Sc2ccc(C(=O)N3CCOCC3)cc21 | n | 20µM | n | n | n
CCOc1ccc(CC(=O)NCCc2sc3nc(-c4ccc(F)cc4)nn3c2C)cc1 | n | u | n | x | x
COc1ccc(CCn2c3c(c(=O)[nH]c2=O)C(NC(=O)c2ccc(C(C)(C)C)cc2)(C(F)(F)F)C(=O)N3)cc1OC (configuration not stated) | n | n | u | x | x
CC(C)CCNC(=O)C1CCCN(C(=O)c2ccc3c(c2)NC(=O)CS3)C1 (configuration not stated) | x | x | n | x | x
CCCCn1c(SCc2nc3ccccc3s2)nc2cc(S(N)(=O)=O)ccc21 | n | n | 22µM | n | n
CCOc1ccc(CNC(=O)Cn2ccc3cc(S(=O)(=O)N4CCCCC4)ccc32)cc1 | n | n | 16µM | x | x
